Source: PubChem BioAssay AID1159580 (chemical genetic matrix, 2015)
Out of some 5,500 compounds screened, about 2,000 (36%) were called active. Roughly 18% stayed inconclusive and do not appear here. Cut-off read from the data, not from the text of the source: active = normalized growth mostly below about 0.91 (no sharp cut-off); inconclusive = no clear call, values can overlap the other calls; inactive = mostly above about 0.92. The list shows a part of the results.

Assay: chemical genetic growth profiling, strain panel (AID 1159580);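 note: tested at 20 µM; growth read once vehicle control cultures reached saturation at 30 °C; 1 = growth at the plate median or of vehicle wells; lower values mean less growth of the strain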
Settings: growth OD

Measured: normalized growth

COC1=C(OC)C(=O)C(C/C=C(\C)CC/C=C(\C)CC/C=C(\C)CC/C=C(/C)CC/C=C(\C)CC/C=C(\C)CC/C=C(\C)CC/C=C(\C)CC/C=C(\C)CCC=C(C)C)=C(C)C1=O
inactive: S. cerevisiae deletion strains, locus YJR043C, strain POL32, stronger effect = lower value 1.03 | S. cerevisiae deletion strains, locus YJR066W, strain TOR1, stronger effect = lower value 0.982 | S. cerevisiae deletion strains, locus YKL009W, strain mrt4, stronger effect = lower value 1.07 | S. cerevisiae deletion strains, locus YKL068W, stronger effect = lower value 0.99 | S. cerevisiae deletion strains, locus YKL085W, strain MDH1 (second series), stronger effect = lower value 1 | S. cerevisiae deletion strains, locus YKL085W, strain MDH1, stronger effect = lower value 1 | S. cerevisiae deletion strains, locus YKL160W, strain elf1, stronger effect = lower value 0.988 | S. cerevisiae deletion strains, locus YKR001C, strain vps1, stronger effect = lower value 0.999 | S. cerevisiae deletion strains, locus YKR026C, strain gcn3, stronger effect = lower value 0.986 | S. cerevisiae deletion strains, locus YKR091W, strain srl3, stronger effect = lower value 0.98 | S. cerevisiae deletion strains, locus YLL001W, strain dnm1, stronger effect = lower value 0.974 | S. cerevisiae deletion strains, locus YLL026W, stronger effect = lower value 1 | S. cerevisiae deletion strains, locus YLL041C, strain sdh2, stronger effect = lower value 0.973 | S. cerevisiae deletion strains, locus YLR027C, strain aat2, stronger effect = lower value 0.988 | S. cerevisiae deletion strains, locus YLR039C, strain RIC1, stronger effect = lower value 1.04 | S. cerevisiae deletion strains, locus YLR058C, strain SHM2, stronger effect = lower value 0.985 | S. cerevisiae deletion strains, locus YLR102C, strain apc9, stronger effect = lower value 0.994 | S. cerevisiae deletion strains, locus YLR113W, strain HOG1, stronger effect = lower value 0.986 | S. cerevisiae deletion strains, locus YLR221C, strain rsa3, stronger effect = lower value 0.97 | S. cerevisiae deletion strains, locus YLR258W, strain gsy2, stronger effect = lower value 0.982 | S. cerevisiae deletion strains, locus YLR262C, strain YPT6 (second series), stronger effect = lower value 0.942 | S. cerevisiae deletion strains, locus YLR262C, strain YPT6, stronger effect = lower value 0.972 | S. cerevisiae deletion strains, locus YLR268W, strain sec22, stronger effect = lower value 1.03 | S. cerevisiae deletion strains, locus YLR320W, strain mms22, stronger effect = lower value 0.991 | S. cerevisiae deletion strains, locus YLR330W, strain CHS5, stronger effect = lower value 1.01 | S. cerevisiae deletion strains, locus YLR342W, strain FKS1 (second series), stronger effect = lower value 1.1 | S. cerevisiae deletion strains, locus YLR342W, strain FKS1, stronger effect = lower value 0.96 | S. cerevisiae deletion strains, locus YLR357W, strain rsc2, stronger effect = lower value 0.987 | S. cerevisiae deletion strains, locus YLR370C, strain arc18, stronger effect = lower value 0.953 | S. cerevisiae deletion strains, locus YLR371W, strain rom2, stronger effect = lower value 0.99 | S. cerevisiae deletion strains, locus YLR384C, strain iki3, stronger effect = lower value 0.988 | S. cerevisiae deletion strains, locus YLR418C, strain cdc73, stronger effect = lower value 0.997 | S. cerevisiae deletion strains, locus YML016C, strain PPZ1, stronger effect = lower value 1.01 | S. cerevisiae deletion strains, locus YML032C, strain rad52, stronger effect = lower value 0.971 | S. cerevisiae deletion strains, locus YML120C, strain ndi1, stronger effect = lower value 0.985 | S. cerevisiae deletion strains, locus YML124C, strain tub3, stronger effect = lower value 0.99 | S. cerevisiae deletion strains, locus YMR058W, strain fet3, stronger effect = lower value 0.977 | S. cerevisiae deletion strains, locus YMR078C, strain ctf18, stronger effect = lower value 0.992 | S. cerevisiae deletion strains, locus YMR125W, strain sto1, stronger effect = lower value 0.972 | S. cerevisiae deletion strains, locus YMR129W, stronger effect = lower value 0.974 | S. cerevisiae deletion strains, locus YMR205C, strain PFK2, stronger effect = lower value 1.01 | S. cerevisiae deletion strains, locus YMR223W, strain ubp8, stronger effect = lower value 1.01 | S. cerevisiae deletion strains, locus YMR231W, strain pep5, stronger effect = lower value 0.981 | S. cerevisiae deletion strains, locus YMR307W, strain GAS1, stronger effect = lower value 1.13 | S. cerevisiae deletion strains, locus YNL067W, strain RPL9B, stronger effect = lower value 0.995 | S. cerevisiae deletion strains, locus YNL071W, strain lat1, stronger effect = lower value 0.965 | S. cerevisiae deletion strains, locus YNL183C, strain NPR1, stronger effect = lower value 0.982 | S. cerevisiae deletion strains, locus YNL209W, strain ssb2, stronger effect = lower value 0.971 | S. cerevisiae deletion strains, locus YNL233W, strain BNI4, stronger effect = lower value 1 | S. cerevisiae deletion strains, locus YNL248C, strain rpa49, stronger effect = lower value 0.974 | S. cerevisiae deletion strains, locus YNL250W, strain rad50, stronger effect = lower value 0.985 | S. cerevisiae deletion strains, locus YNL271C, strain bni1, stronger effect = lower value 1.02 | S. cerevisiae deletion strains, locus YNL298W, strain CLA4, stronger effect = lower value 0.998 | S. cerevisiae deletion strains, locus YNL307C, strain MCK1, stronger effect = lower value 0.995 | S. cerevisiae deletion strains, locus YNL322C, strain KRE1 (second series), stronger effect = lower value 0.958 | S. cerevisiae deletion strains, locus YNL322C, strain KRE1, stronger effect = lower value 0.994 | S. cerevisiae deletion strains, locus YNR049C, strain mso1, stronger effect = lower value 0.971 | S. cerevisiae deletion strains, locus YNR052C, strain pop2, stronger effect = lower value 1 | S. cerevisiae deletion strains, locus YOL012C, strain htz1 0.872 | S. cerevisiae deletion strains, locus YOL147C, strain pex11, stronger effect = lower value 1 | S. cerevisiae deletion strains, locus YOR001W, strain rrp6, stronger effect = lower value 0.932 | S. cerevisiae deletion strains, locus YOR061W, strain CKA2, stronger effect = lower value 0.981 | S. cerevisiae deletion strains, locus YOR069W, strain VPS5, stronger effect = lower value 1.01 | S. cerevisiae deletion strains, locus YOR070C, strain gyp1, stronger effect = lower value 0.975 | S. cerevisiae deletion strains, locus YOR080W, strain dia2, stronger effect = lower value 0.999 | S. cerevisiae deletion strains, locus YOR083W, strain WHI5, stronger effect = lower value 0.998 | S. cerevisiae deletion strains, locus YOR106W, strain vam3, stronger effect = lower value 0.973 | S. cerevisiae deletion strains, locus YOR136W, strain idh2, stronger effect = lower value 0.998 | S. cerevisiae deletion strains, locus YOR144C, strain elg1, stronger effect = lower value 0.987 | S. cerevisiae deletion strains, locus YOR184W, strain ser1, stronger effect = lower value 1 | S. cerevisiae deletion strains, locus YOR231W, strain MKK1, stronger effect = lower value 1.05 | S. cerevisiae deletion strains, locus YOR265W, strain rbl2, stronger effect = lower value 0.99 | S. cerevisiae deletion strains, locus YOR270C, strain vph1, stronger effect = lower value 0.967 | S. cerevisiae deletion strains, locus YOR290C, strain snf2, stronger effect = lower value 0.992 | S. cerevisiae deletion strains, locus YOR316C, strain cot1, stronger effect = lower value 0.994 | S. cerevisiae deletion strains, locus YPL051W, strain arl3, stronger effect = lower value 1 | S. cerevisiae deletion strains, locus YPL055C, strain LGE1, stronger effect = lower value 1.02 | S. cerevisiae deletion strains, locus YPL078C, strain atp4, stronger effect = lower value 0.965 | S. cerevisiae deletion strains, locus YPL106C, strain sse1, stronger effect = lower value 0.963 | S. cerevisiae deletion strains, locus YPL240C, strain hsp82, stronger effect = lower value 0.982 | S. cerevisiae deletion strains, locus YPL241C, strain CIN2, stronger effect = lower value 0.996 | S. cerevisiae deletion strains, locus YPL256C, strain CLN2, stronger effect = lower value 1.04 | S. cerevisiae deletion strains, locus YPR119W, strain clb2, stronger effect = lower value 0.981 | S. cerevisiae deletion strains, locus YPR141C, strain kar3, stronger effect = lower value 0.981 | S. cerevisiae deletion strains, locus YPR163C, strain tif3, stronger effect = lower value 0.992 | S. cerevisiae deletion strains, locus YPR167C, strain met16, stronger effect = lower value 0.982 | S. cerevisiae deletion strains, strain wtn01, stronger effect = lower value 1.02 | S. cerevisiae strains, strain wild type, stronger effect = lower value 1.01
